An excerpt weighted towards active compounds, which were near 10% of everything screened.
JMJD2A Tudor inh: inhibitors of human JMJD2A Tudor domain. O75164. AlphaScreen JMJD2A-Tudor / H3K4me3 peptide binding. Potency, µM (titrated, usually from 114 µM), inactives show at the highest dose activity change, negative = inhibition, most hits filed as inhibitors. 390,000 compounds, 4.4% hits; also: potency is read from the fitted curve at half-maximal effect; % is scaled to controls: 0 for no effect and ±100 for the full control effect; nearly all actives have a fitted effect of over 50% in size
CtBP-E1A inh: inhibitors of CtBP/E1A interaction. AlphaScreen GST-E1A/His-CtBP binding, 1536-well; hits give low values. activity change, % (no concentration beside the values). 340,000 compounds, 0.49% hits; in the data active = activity change below about -65%; inconclusive = mostly about -30% to -63%; also: % is scaled to controls: 0 for no effect and ±100 for the full control effect
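In 5 uL wells, 23 nL compound meets equimolar GST-E1A and His-CtBP (5X stock 125 nM each) for 2 h, 37 °C. Beads (5X, 50 ug/mL) then 1 h, 37 °C, dark.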
HP1b chromo inh: inhibitors of HP1-beta chromodomain binding to methylated histone tails; 390,000 compounds, 0.56% hits; AlphaScreen HP1-beta / biotin-H3K9me3 peptide binding; P83916; Potency, µM (series often up to 114 µM), for inactives: at the top dose activity change, negative = inhibition, usual class: inhibitors; also: potency is read from the fitted curve at half-maximal effect; nearly all actives have a fitted effect of over 70% in size
Target sequence (P83916 whole entry, looked up): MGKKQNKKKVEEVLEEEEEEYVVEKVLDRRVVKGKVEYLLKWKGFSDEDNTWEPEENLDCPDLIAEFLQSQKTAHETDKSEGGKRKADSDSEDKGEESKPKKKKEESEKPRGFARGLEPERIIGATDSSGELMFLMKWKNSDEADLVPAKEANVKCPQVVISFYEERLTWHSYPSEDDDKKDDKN
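AlphaScreen: HP1-beta (50 nM) preformed 30 min with biotin-H3(1-18)K9me3 peptide (50 nM) in PBS pH 7.4, 0.01% Tween-20. Compound added for 30 min at RT, then streptavidin donor/nickel chelate acceptor beads (10 ug/mL) for 30 min.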
G9a block: blocks human histone lysine methyltransferase G9a; 350,000 compounds, 8.8% hits; Potency, µM (top dose mostly 102 µM), without a hit: at the top dose activity, negative = inhibition, usual class: inhibitors; AID 504332; G9a H3K9 monomethylation, AlphaScreen, 2 h; also: potency is read from the fitted curve at half-maximal effect; % is scaled to controls: 0 for no effect and ±100 for the full control effect; nearly all actives have a fitted effect of over 75% in size
Target sequence (Q96KQ7 913-1193 limits assumed): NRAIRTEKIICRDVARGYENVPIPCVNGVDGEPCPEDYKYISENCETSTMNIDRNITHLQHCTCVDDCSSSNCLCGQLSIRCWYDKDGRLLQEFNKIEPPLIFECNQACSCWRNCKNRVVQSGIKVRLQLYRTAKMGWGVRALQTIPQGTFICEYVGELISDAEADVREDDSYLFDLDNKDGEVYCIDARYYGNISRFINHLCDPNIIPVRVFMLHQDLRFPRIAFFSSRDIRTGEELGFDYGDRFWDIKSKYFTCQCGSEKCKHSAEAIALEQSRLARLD
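Enzyme 20 nM + cpd, 15 min RT; add b-H3K9 pep 500 nM / SAM 20 uM; 2 h RT; anti-H3K9me1 Ab 0.5 ug/mL + SA donor / anti-rabbit acceptor beads 20 ug/mL each, 10 min; AlphaScreen read.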
Six1-Eya2 blk: Six1/Eya2 interaction inhibition. Q15475+O00167. AlphaScreen GST-Six1/His-Eya2 binding, biochemical; hits give low values. 360,000 compounds, 0.56% hits. activity change, % (no concentration beside the values); in the data active = activity change below about -65%; inconclusive = mostly about -30% to -63%; also: % is scaled to controls: 0 for no effect and ±100 for the full control effect
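GST-Six1 + His-Eya2 (5X stock: 250/500 nM); Tris pH 8.0, 300 mM NaCl, 0.05% BSA, 0.02% Tween 20; GSH donor/Ni acceptor beads; 1 h 37 °C dark; AlphaScreen readout.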
BAZ2B inh: BAZ2B (human) inhibition; Q9UIF8; AlphaScreen BAZ2B-H3K14Ac peptide displacement; Potency, µM (doses to about 114 µM), for the others: top-dose activity change, negative = inhibition, actives largely listed as inhibitors; 360,000 compounds, 4.4% hits; also: potency is read from the fitted curve at half-maximal effect; % is scaled to controls: 0 for no effect and ±100 for the full control effect; nearly all actives have a fitted effect of over 60% in size
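Complex of BAZ2B and biotin-H3K14Ac (50 nM apiece) forms over 30 min at RT, then faces library compounds up to 110 uM for another 30 min; AlphaScreen beads added, 20 min dark incubation, luminescence read.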
An asterisk follows results filed as active; ? = inconclusive; nt = no result given; ! = not active in a repeat; [ ] = remark or other dose. Unless noted, calls follow the shape of the dose curve; as a rule, active = well fitted inhibition curve with a large enough effect; inconclusive = small, poorly fitted or top-dose-only effect; inactive = no such curve, though single readings can be large or run the other way.

SMILES	JMJD2A Tudor inh	CtBP-E1A inh	HP1b chromo inh	G9a block	Six1-Eya2 blk	BAZ2B inh
COC(=O)CSc1cc([N+](=O)[O-])ccc1NC(=O)OC	-11%[57.1 µM]	4	34%	35µM*	-4	-3%
CC(Oc1ccc(Br)cc1)C(=O)Nc1ccc(S(=O)(=O)NC2=NCCCCC2)cc1 (stereo not given)	-14%	0	35%	nt	12	nt
Cc1ccc(NCC(=O)Nc2ccc(Br)cc2)cc1C	-15%	nt	37%	56µM*	0	?
Cc1c(NC(=O)c2cc(-c3ccccc3)on2)c(=O)n(-c2ccccc2)n1C	100µM*	5	-7%	12%[59 µM]	0	8%
CC1(OC(=O)CCc2ccccc2)C(=O)C=C2C=C3CCCN3C=C2C1=O (stereo not given)	56µM*	-5	-9%	-39%[59 µM]	-4	56µM*
CC(=O)Nc1ccc(C(=O)N2CCCC(c3cc(C(=O)NCc4cccnc4)no3)C2)cc1 (stereo not given)	nt	1	nt	nt	2	nt
CCOc1cc(/C=N/Nc2cc(C)nc(-n3nc(C)cc3C)n2)ccc1O	?	?	117%	45µM*	-20	?
CCN1CCN(c2nc(Nc3ccc(C)c(C)c3)nc(N)c2[N+](=O)[O-])CC1	?	?	?	10µM*	?	?
Cc1ccc(S(=O)(=O)N(C)C[C@H]2Oc3c(NC(=O)Nc4cccc5ccccc45)cccc3C(=O)N([C@@H](C)CO)C[C@@H]2C)cc1	-22%	-75*	29%	nt	-71*	nt
O=C(NN=Cc1ccccc1OC(F)F)c1cccc(S(=O)(=O)N2CCCC2)c1	-5%	3	33%	nt	-26	nt
CCn1c(C)c(C)c2cc(C(=O)NCCCN3CCCC3)ccc21	50µM*	-3	3%	56µM*	-11	-18%[57.1 µM]
CCc1nc2ccccc2c(=O)n1/N=C/c1ccc(Cl)cc1	14%	10	29%	nt	5	nt
CCOC(=O)c1c(-c2cc(OC)c(OC)c(OC)c2)csc1N	nt	-1	nt	nt	-15	nt
c1ccc(N/N=C2\CCCc3ccccc32)nc1	-18%	-3	3%	-4%	-9	?
COc1ccc(C)cc1NC(=O)C(NC(=O)c1cc(OC)c(OC)c(OC)c1)C(C)C (stereo not given)	40µM*	-15	?	1%	10	nt
CC(C)(C)c1cc(C(=O)N/N=C/c2ccc(-c3ccccc3[N+](=O)[O-])o2)n[nH]1	?	?	-23%	40µM*	?	?
CCCCC/C=C/C=C1/C(=O)C=C[C@@H]1C/C=C\CCCC(=O)O	nt	nt	nt	22µM*!	nt	nt
COc1ccc(CNc2ccc3c(c2)ncn3C)cc1OC	-25%	4	36%	40µM*	-4	-22%
c1ccn2c(SCc3ccc4c(c3)OCCO4)nnc2c1	-6%	-2	32%	56µM*	11	?
O=C(COC(=O)/C=C/c1cccs1)Nc1nc(-c2ccccc2)cs1	-9%	-8	58%	1.1µM*	8	5%
Nc1nc2c(F)c(F)c(F)cc2s1	-14%	nt	3%	18µM*	4	-2%
Cc1cc(Nc2ccc(O)cc2)ccc1N	?	nt	11µM*	-2%[0.501 µM]	nt	6.3µM*
Cc1ccc(NC2=C(c3ccc(C(F)(F)F)cc3)C(=O)c3ccccc32)cc1C	56µM*	nt	0%	2.8µM*	nt	56µM*
OC(COc1ccc(Br)cc1)CN1CCN(c2ccccc2)CC1 (stereo not given)	-7%	1	31%	10%[59 µM]	-10	-31%
O=C(O)c1ccccc1S(=O)(=O)Cc1ccccc1	-20%	-10	12%	-14%[12.7 µM]	0	9%
SMILES	JMJD2A Tudor inh	CtBP-E1A inh	HP1b chromo inh	G9a block	Six1-Eya2 blk	BAZ2B inh
COc1ccc(/C=C(\NC(=O)c2ccc(Cl)cc2)C(=O)NCC2CCCO2)cc1OC (stereo not given)	-4%	0	9%	62%	7	7%
O=C(c1ccccc1Cl)N1CCN(c2ncccn2)CC1	7%	6	19%	nt	1	nt
COc1ccc(NC(=O)CN(C)S(=O)(=O)c2ccc(C)cc2)c([N+](=O)[O-])c1	-13%	8	12%	32µM*	10	-6%
COC(=O)CNC(=O)Cn1c(=O)n(Cc2ccc(F)cc2)c(=O)c2sccc21	-5%	-4	25%	nt	2	22%
Cc1nc2c3ccccc3nc(NNC(=O)CCC(=O)N3CCN(c4cccc(C(F)(F)F)c4)CC3)n2n1	-23%	nt	37%	5%[59 µM]	nt	-21%
CCOC(=O)/C=C/C(=O)Nc1ccc(S(=O)(=O)Nc2cc(C)on2)cc1	-6%	-2	7%	50µM*	-6	-19%
CC1CCN(S(=O)(=O)c2cc(C(=O)N3CCN(c4cccc(Cl)c4)CC3)n(C)c2)CC1	-35%	nt	4%[57 µM]	7%[59 µM]	nt	-18%
Cc1oc(-c2ccc(C(=O)Nc3ccc(F)cc3F)cc2)nc1COc1ccccc1	-2%	nt	28%	-15%[59 µM]	nt	-4%
CN(C)CCCOc1ccc(C(C)(C)c2ccccc2)cc1	1.6µM*	-5	?	?	-3	50µM*
CCOc1ccccc1-n1c(SCC(=O)Nc2ccccc2C(=O)O)nc2ccccc2c1=O	-1%	-12	24%	50µM*	-19	9%
O=C(Nc1cccc(S(=O)(=O)NC2=NCCCCC2)c1)C1COc2ccccc2O1 (stereo not given)	?	3	-16%	50µM*	0	56µM*
C=CCn1c(SCC(=O)Nc2nnc(C)s2)nnc1-c1cccnc1	56µM*	-22	9%	-43%	1	-35%
CCOC(=O)C1=C(CS(=O)(=O)c2ccc(F)c(C)c2)NC(=O)NC1c1ccc(F)c(F)c1 (stereo not given)	-25%	nt	14%	4%[59 µM]	nt	-6%
CC(C)CCN1CCNC(=O)C1CC(=O)N(C)CCCN1CCOCC1 (stereo not given)	-5%	0	10%	nt	6	-2%
S=C(Nc1ccc2nccnc2c1)N1CCOCC1	-12%	-1	19%	45µM*	5	-28%
CCn1c(SCCC(=O)O)nnc1-c1cccnc1	-17%	5	21%	45µM*	2	-6%
CCCOc1ccc(/C=N/Nc2ccc(C(=O)O)cc2)c(OCCC)c1	?	0	-15%	40µM*	-9	?
COc1cccc(-n2c(COc3ccccc3C)nnc2SCC(=O)O)c1	-12%	11	24%	45µM*	5	-5%
N#Cc1ccsc1NC(=O)C1CCN(C(=O)c2ccc(Cl)cc2)CC1	-17%	2	20%	50µM*	-1	-34%
O=C(COC(=O)/C=C/c1cccs1)Nc1nc(-c2cccc(Br)c2)cs1	-8%	-2	35%	18%[59 µM]	-3	-2%

Screens from PubChem BioAssay.
